Assay results as given in PubChem BioAssay (NCATS).
Records with an inconclusive call do not appear. The source made the active and inactive calls. Calls follow the shape of the dose curve; as a rule, active = well fitted inhibition curve with a large enough effect; inconclusive = small, poorly fitted or top-dose-only effect; inactive = no such curve, though single readings can be large or run the other way.

The compounds below were run against Retinaldehyde dehydrogenase 3 (Homo sapiens) (UniProt P47895) (assay: qHTS for Inhibitors of the Aldehyde Dehydrogenase Family (ALDH1A3) Primary screen (AID 2061315;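 also: plate controls were DMSO vehicle for no effect and reference inhibitor for full effect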)). Details: ALDH inhibition qHTS; series mostly up to 56 µM; activity change, negative = inhibition: at the top concentration.

Row | Structure (SMILES) | activity change, negative = inhibition
1 | COC(=O)C1C(CC(C)=O)C=CC(O)C12Oc1cc(C)cc(O)c1C2=O (stereo not given) | -12.4% (inactive)
2 | NC(=O)C1CCN(c2nc(-c3cccc4sc5ccccc5c34)cs2)CC1 | 34.8% (inactive)
3 | O=C(OCC#CCNc1nnc(-c2cccc3ccccc23)o1)c1cccs1 | 35.5% (inactive)
4 | O=c1c2ccccc2nc2sc(NCc3ccccc3)nn12 | -4.33% (inactive)
5 | O=C(O)c1ccc(CSc2nnc(-c3cccc([S+](=O)([O-])N4CCCC4)c3)n2-c2ccccc2)cc1 | -1.04% (inactive)
6 | Cc1ccc(N[S+](=O)([O-])c2cc3c(cc2CCc2ccccc2)NC(=O)CO3)cc1C | 0.861% (inactive)
7 | CC(C)(C)OC(=O)N1CCN(c2ccc(NCc3cc(-c4ccc(C#N)cc4)co3)cc2)CC1 | -3.22% (inactive)
8 | CC(C)Oc1ccc(-c2csc(N3CCC(C(N)=O)CC3)n2)cc1 | -1.73% (inactive)
9 | Cc1c(P(=S)(c2ccccc2)c2ccccc2)c2ccccc2n1C/C=C/c1ccccc1 | 5.22% (inactive)
10 | Cc1cc(C)nc(NC(=S)N2CCN(c3ccc4c(c3)OCO4)CC2)c1 | -22.8% (inactive)
11 | O=c1c(Nc2ccc(F)c(C(F)(F)F)c2)c(Nc2nnc(-c3ccncc3)s2)c1=O | 13% (inactive)
12 | Cc1ccc2nc3sc(C(=O)Nc4ccc(F)cc4)cc3cc2c1 | -5.8% (inactive)
13 | CCC/C=C/c1cc2c(C=O)c(O)c(CC=C(C)C)cc2o1 | -9.15% (inactive)
14 | O=C(N1Cc2ccc(Nc3nn4c(=O)c5ccccc5nc4s3)cc2C1)C(F)(F)F | -3.87% (inactive)
15 | CC(=O)c1ccc(N2CCN(S(=O)(=O)c3ccc4[nH]c(=O)[nH]c4c3)CC2)cc1 | -18.1% (inactive)
16 | Cc1c(C(=O)O)[nH]c2c1C(=O)CC(c1ccco1)C2 (stereo not given) | -13.5% (inactive)
17 | FC(F)(F)c1ccccc1-c1nc(NCc2ccc(-c3ccc4c(c3)OCCO4)cc2)c2ccccc2n1 | -18.9% (inactive)
18 | CCOC(=O)c1ccc(-c2ccc3ncnc(N(C)Cc4ccc(C)o4)c3c2)o1 | -5.42% (inactive)
19 | CS(=O)(=O)c1ccc(C(=O)OCC(=O)N2CCN(Cc3ccccc3)CC2)cc1[N+](=O)[O-] | -7.01% (inactive)
20 | Cc1csc(CNc2ncnc3ccc(-c4ccc(CO)o4)cc23)n1 | 4.57% (inactive)

Row | Structure (SMILES) | activity change, negative = inhibition
21 | Cc1ccc(NS(=O)(=O)c2cc3c(cc2-c2ccsc2)NC(=O)CO3)cc1C | 1.67% (inactive)
22 | Cc1cc(C)n2ncc(C(=O)Nc3ccccc3)c2n1 | 14.3% (inactive)
23 | NC(=O)C1CCN(c2nc(-c3ccc(Oc4ccccc4)cc3)cs2)CC1 | 1.49% (inactive)
24 | Cc1ccsc1CN(C)c1ncnc2ccc(-c3ccc4c(c3)OCO4)cc12 | 0.0614% (inactive)
25 | Oc1ccc(CNc2ccc(F)cc2Cl)c2cccnc12 | -29.8% (inactive)
26 | O=C(O)c1cccc(-n2cccc2/C=C2/NC(=O)N(c3cccc(Cl)c3)C2=O)c1 | 17% (inactive)
27 | Cc1nc(CN(C)c2ncnc3cc(-c4ccc5c(c4)OCO5)ccc23)cs1 | -16.3% (inactive)
28 | NC(=O)C1CCN(c2ncnc(-c3ccc4c(c3)OCCCO4)n2)CC1 | -10.2% (inactive)
29 | CN1CCN(c2ccc(CNc3nn4c(=O)c5ccccc5nc4s3)cc2)CC1 | -0.789% (inactive)
30 | N#Cc1c(-c2ccccc2C(F)(F)F)nc2ccccc2c1NCc1ccc(-c2ccnc(C(F)(F)F)c2)cc1 | -0.0122% (inactive)
31 | N#Cc1c(-c2ccc(C(F)(F)F)cc2)no[n+]1[O-] | -6.59% (inactive)
32 | O=C(Cc1ccc(Cl)c(Cl)c1)Nc1ccc(S(=O)(=O)Nc2cncnc2)cc1 | 23.9% (inactive)
33 | CC1=C(C(=O)Nc2ccon2)C(c2nn(C)cc2Cl)N=C(Nc2nc3ccccc3o2)N1 (stereo not given) | 16% (inactive)
34 | O=C(O)c1ccc(O)c2ncc(-c3ccc(N4CCOCC4)cc3)cc12 | -13% (inactive)
35 | COc1cccc(-c2nc(SC)nc3sc(C(=O)NC(C)(C)C)c(N)c23)c1 | 5.28% (inactive)
36 | N#Cc1ccc(-c2ccc(-c3nc4ccccc4c(=O)[nH]3)o2)cc1 | -1.47% (inactive)
37 | C/C=C/C1=CC2=C(CO1)C(=O)C(C)(OC(=O)c1c(C)cc(O)cc1OC)C(O)C2 (stereo not given) | -20.5% (inactive)
38 | COc1cc(C(N)=O)nc(-c2ccccn2)c1O | 11.7% (inactive)
39 | COc1ccc(C2c3ccc(OCc4ccccc4)cc3Oc3ncn(CCN4CCOCC4)c(=N)c32)cc1OC (stereo not given) | 0.635% (inactive)
40 | Clc1nc(CN2CCOCC2)nc2sc3c(c12)CCC3 | -5.31% (inactive)
